Assay outcomes from PubChem.
DT40 TDP1 CPT: qHTS for Inhibitors of human tyrosyl-DNA phosphodiesterase 1 (TDP1): qHTS in cells in presence of CPT; chicken DT40 Tdp1-/-;hTDP1 cells + 20 nM CPT, ATP luminescence, 48 h; Potency, µM (highest dose often 46.2 µM), most hits filed as inhibitors; 420,000 tested, 12% active; further: nearly all actives have a fitted effect of over 55% in size
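Chicken DT40 Tdp1-/- cells stably complemented with human TDP1 were seeded at 400 cells/well in medium containing 20 nM camptothecin, exposed to pin-transferred compounds, and grown at 37 °C for at least 48 hr. Viability was read as ATP luminescence.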
TDP1 cell noCPT: qHTS for Inhibitors of human tyrosyl-DNA phosphodiesterase 1 (TDP1): qHTS in cells in absence of CPT. 420,000 tested, 15% active. Potency, µM (titrated, usually from 46.2 µM), hits mostly inhibitors. DT40 Tdp1-/- hTDP1 cells, no CPT, ATP luminescence, 48 h; further: nearly all actives have a fitted effect of over 55% in size
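Cells were dispensed at 400 per well, compounds added by pin tool, plates incubated ≥48 hr at 37 °C, then CellTiter-Glo added for 30 min at room temperature before luminescence reading. Line: DT40 Tdp1-/- complemented with hTDP1; camptothecin omitted.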
IL-1B inflam inh: qHTS for Inhibitors of Inflammasome Signaling: IL-1-beta AlphaLISA Primary Screen; THP-1 LPS/ATP IL-1B secretion, AlphaLISA, 16 h; stronger effect = lower value; activity change, % at 57.5 µM; 360,000 tested, 4.7% active; AID 743279, 2014; in the data active means activity change below about -50%; inconclusive means mostly about -30% to -49%
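Secreted IL-1B measured by AlphaLISA bead assay after 16 h compound exposure of THP-1 cells; compounds (final up to 57.5 uM) added 1 h before LPS (250 ng/mL) and ATP (1.25 mM) stimulation; lower signal means less secretion.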
D3 ag: qHTS of D3 Dopamine Receptor Agonist: qHTS; D(3) dopamine receptor (Homo sapiens), P35462; max activation, %; D3R DiscoveRx beta-arrestin cells, luminescence, 90 min; 410,000 tested, 0.58% active; in the data active means max activation above about 30%
Target sequence (P35462 whole entry, looked up): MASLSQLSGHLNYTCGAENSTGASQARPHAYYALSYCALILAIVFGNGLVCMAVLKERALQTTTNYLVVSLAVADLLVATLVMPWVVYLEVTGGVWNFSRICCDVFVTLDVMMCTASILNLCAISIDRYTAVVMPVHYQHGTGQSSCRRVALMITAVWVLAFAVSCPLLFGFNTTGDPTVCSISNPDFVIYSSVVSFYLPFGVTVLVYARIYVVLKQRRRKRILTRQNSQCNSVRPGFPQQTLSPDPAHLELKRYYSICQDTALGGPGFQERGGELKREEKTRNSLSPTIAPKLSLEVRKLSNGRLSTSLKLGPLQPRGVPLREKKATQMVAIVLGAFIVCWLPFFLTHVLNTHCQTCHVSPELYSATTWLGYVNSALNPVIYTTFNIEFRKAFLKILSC
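Cells at 1500/well, incubated overnight, then treated with pinned compounds (dopamine as control) for 90 min at 37 degrees C. DiscoveRx reagent added for 30 - 60 minutes at room temperature; luminescence read.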
D3 antag: qHTS of D3 Dopamine Receptor Antagonist: qHTS; 360,000 tested, 2.5% active; D3R cells, DiscoveRx beta-arrestin luminescence, antagonist mode; stronger effect = lower value; max response, negative = inhibition, %; in the data active means max response below about -50%; inconclusive means no clear call, values can overlap the other calls
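Cells plated overnight at 1500 cells/well, then exposed to library compounds with dopamine controls for 90 minutes at 37 degrees C. DiscoveRx reagent added for 30–60 minutes at room temperature; luminescence read, quantitative HTS format.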
ClpP mod: qHTS Assay for Activators of ClpP | ATP-dependent Clp protease proteolytic subunit (Bacillus subtilis (strain 168)), P80244 | purified B. subtilis ClpP, FRET peptide cleavage, 20 min | Potency, µM (top dose mostly 57.5 µM) | 340,000 tested, 1.9% active; active means well fitted falling curve with a large enough effect; inconclusive means small, poorly fitted or top-dose-only effect; inactive means no such curve, though single readings can be large or run the other way; further: the source files actives as falling curves though it sought activators and does not explain the sign; nearly all actives have a fitted effect of over 65% in size
Target sequence (P80244 whole entry, looked up): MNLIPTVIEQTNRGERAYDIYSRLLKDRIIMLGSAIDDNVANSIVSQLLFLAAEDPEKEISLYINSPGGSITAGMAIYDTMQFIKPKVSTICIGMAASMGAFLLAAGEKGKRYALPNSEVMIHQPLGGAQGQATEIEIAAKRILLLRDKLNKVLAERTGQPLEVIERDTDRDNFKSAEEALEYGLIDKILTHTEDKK
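ClpP 10 microg/mL final, pH 8 Tris/KCl buffer with BSA, glycerol, Tween-20; compound pinned in; FRET-FV substrate; RT 20 min; Ex320/Em430; ΔFRET vs ADEP 5.8 microM, DMSO, no enzyme.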
Numbers stand for hits; . = inactive; ? = inconclusive; / = no result given. Most compounds without a hit are left out; they make up all but 21% or so of the library. Unless noted, the call rests on the fitted dose curve; in most records, active means well fitted inhibition curve with a large enough effect; inconclusive means small, poorly fitted or top-dose-only effect; inactive means flat fitted curve, though single readings scatter.

SMILES	DT40 TDP1 CPT	TDP1 cell noCPT	IL-1B inflam inh	D3 ag	D3 antag	ClpP mod
COc1ccc(C)cc1NC(=O)CCC(=O)Nc1nnc(C2CCCCC2)s1	.	.	.	.	.	.
NC(c1csc(Nc2cc(NCc3ccco3)ncn2)n1)c1ccccc1Cl (configuration not stated)	21µM	15µM	-79	.	.	.
O=C(O)COc1ccccc1/C=N/NC(=O)CSc1nnc(SCc2ccccc2)s1	?	.	.	.	.	.
Cc1nn(-c2ccc(F)cc2)c(Cl)c1C(=O)OC(C)C(=O)N(C)C1CCCCC1 (configuration not stated)	?	11.6µM	.	.	.	.
Cc1ccc(NCCC(=O)c2cccs2)cc1	2.9µM	5.2µM	.	.	.	.
COc1cc(C2C3=C(COC3=O)Oc3cc4c(cc32)OCO4)cc(OC)c1OC(C)=O (configuration not stated)	0.65µM	0.65µM	.	.	.	.
COc1ccc(OC)c(/C(O)=C/C(=O)C(=O)Nc2cc(C)ccc2OC)c1	?	?	.	.	-56.6	.
COc1ccc(-c2cn(-c3ccc(SC(F)F)cc3)c3[n+]2CCC3)cc1OC	?	18µM	.	.	.	.
COCC(=O)N[C@H]1CC[C@@H](CC(=O)OC)O[C@@H]1CO	.	.	.	.	.	.
COc1cc(NS(=O)(=O)c2ccc(N/C=C(\C#N)c3nc4cc(Cl)ccc4o3)cc2)nc(OC)n1	9.2µM	15µM	.	.	.	.
COc1ccc(C(=O)NN/C(=N/S(=O)(=O)c2ccc(C)cc2)c2ccccc2)cc1	.	.	.	.	.	/
Cc1cc(C)c2c(=O)n(CC(=O)N3CCC(N4CCCCC4)CC3)sc2n1	15µM	15µM	.	.	.	?
CC(C)(C)c1ccc(OCC(=O)Nc2ccc(-c3nc4cccnc4o3)cc2)cc1	?	9.2µM	.	.	.	13µM
CCOc1ccc2c(c1)c(=O)c(S(=O)(=O)c1ccc(Cl)cc1)cn2Cc1ccccc1C	?	?	/	.	/	?
CC(C)(C)C(=O)Nc1ccc(C(=O)OC2CCCCC2)cc1	26µM	21µM	.	.	.	.
CC(CNC(=O)c1ccc(CSc2nc3ccncc3n2Cc2cccc(F)c2)cc1)c1ccccc1 (configuration not stated)	23µM	?	/	.	/	.
CSCc1c(C(=O)OCC(=O)c2ccc[nH]2)oc2ccccc12	.	.	.	.	.	.
Cc1nc2ccc(NC(=O)CCS(=O)(=O)c3ccccc3)cc2s1	.	.	.	.	.	.
CC1(C(=O)OCc2cc(=O)n3cc(Br)ccc3n2)CC1(Cl)Cl (configuration not stated)	.	.	.	.	.	/
NC(c1ccccc1)c1cccs1 (configuration not stated)	.	.	.	.	.	.
Cc1ccnc(NC(=O)c2cccc(NC(=O)CC3SC(N4CCCCC4)=NC3=O)c2)c1 (configuration not stated)	?	?	.	.	.	.
CCOC(=O)c1ccc(N2C(=O)c3n[nH]c(C)c3C2c2ccccc2)cc1 (configuration not stated)	.	.	.	.	.	.
C=CCc1cc(OC)ccc1OCCOCCN1CCc2ccccc2C1	?	?	?	.	-88	/
COc1cccc(NC(=O)C2(C)CCN2Cc2ccccc2OC(F)F)c1 (configuration not stated)	20.6µM	16.4µM	.	.	.	.
O=C(Cn1ncc2c([nH]c3ccccc32)c1=O)NCCCN1CCN(c2ccc(F)cc2)CC1	?	?	/	.	/	.
SMILES	DT40 TDP1 CPT	TDP1 cell noCPT	IL-1B inflam inh	D3 ag	D3 antag	ClpP mod
O=C(C(=O)N1CCC(Cc2ccccc2)CC1)c1ccccc1	?	16µM	.	.	.	.
CN(C(=O)c1ccc(NC(=O)Cc2ccc([N+](=O)[O-])cc2)cc1)C1CCCC1	13µM	?	.	.	.	.
CCNC(=O)c1c2c(nc3ccccc13)C(=O)N(C1CCCCC1)C2	.	.	/	.	/	?
CN(CC(=O)NC(=O)NC1CCCCC1)CC(=O)Nc1ccccc1C(F)(F)F	?	?	.	.	.	.
O=C(CSc1nccn1Cc1ccccc1)NCc1ccco1	.	.	/	.	/	.
CC(=O)N1CCN(c2cc(N3CCc4ccccc4C3)c(F)cc2[N+](=O)[O-])CC1	?	?	?	.	.	.
Cc1ccc2c(c1)N(C(=O)CCC(=O)NCc1ccccn1)CC(C)O2 (configuration not stated)	.	.	.	.	.	.
COCCn1c(N)c(C(=O)OCc2ccccc2)c2nc3ccccc3nc21	.	?	.	.	.	7.9µM
COc1ccc(CCN(C(=O)C(F)(F)F)C(C(=O)NC2CCCCC2)c2cccs2)cc1 (configuration not stated)	7.3µM	4.6µM	.	.	.	.
CC(NC(=O)Cn1ccc2cc(S(=O)(=O)N3CCCCCC3)ccc21)c1ccccc1 (configuration not stated)	?	18µM	/	.	/	.
Cc1cc(C)n(-c2ccccc2[N+](=O)[O-])n1	.	?	.	.	.	/
COc1ccc(NC(=O)CC2NCCNC2=O)c(OC)c1 (configuration not stated)	.	.	/	.	/	.
O=C(Cn1cnc2sc(-c3ccccc3)cc2c1=O)NCCc1ccccc1	?	?	.	.	.	.
Cc1ccc(C2(C)NC(=O)N(CC(=O)N3CCc4ccccc43)C2=O)cc1 (configuration not stated)	.	.	.	.	.	.
COc1ccccc1C(=O)Nc1ccc(Br)cc1C	.	.	.	.	.	/
O=C(Cn1cnc2c(OCc3ccccc3)ncnc21)NCCCc1ccccc1	.	.	.	.	.	.
COc1cc(OC)c(NC(=O)c2oc3ccc4c(c3c2C)C(=O)CC(C)(C)O4)cc1Cl	.	.	/	.	/	.
O=C(/C=C/c1ccc(N2CCCCC2)c([N+](=O)[O-])c1)c1ccc(O)cc1	?	18.4µM	-94.9	.	.	/
CC(C)CN1CCCC2(CCN(C(=O)c3cccn3C)CC2)C1	.	.	/	/	/	/
COCCOc1cc(NC(=O)c2sccc2Oc2ccc([N+](=O)[O-])cc2F)c(Cl)cc1Cl	?	18µM	.	.	.	14µM
CCc1ccc(OCC(=O)Nc2ccncc2)c(Br)c1	?	10µM	.	.	.	/
CC1CCc2nn(CC(=O)NCc3ccco3)cc2C1 (configuration not stated)	21µM	?	.	.	.	.
COc1ccc(-c2nnn(CC(=O)N(Cc3cccs3)C(C)C(=O)NCCC(C)C)n2)cc1OC (configuration not stated)	15µM	21µM	.	.	.	.
O=C(CCC(=O)N1CC2CCCN2c2ccccc21)NCc1ccccc1 (configuration not stated)	?	?	/	.	/	.
O=C(c1[nH]c(C(F)(F)F)nc1-c1ccccc1)N1CCN(c2ccncc2)CC1	.	.	.	.	.	.
C=CC(=O)N=c1sc2ccccc2n1-c1ccccc1	2.6µM	2.6µM	-104	.	.	/
